About 7,900 targets were measured; listed, in parts, are those with a hit and a random draw of the rest. About 0.6% of all pairs of compound and target were hits.
What was measured:
Test in all cases: log2 fold change, soluble protein after heating vs DMSO (PISA); higher = thermal stabilisation; K562 cells, 10 uM, 30 min; active = over 0.2 and 3.5 SD of the protein, either way, in both replicates (recomputed)
IRAK-1-4 Inhibitor I = compound: C1COCCN1CCN2C3=CC=CC=C3N=C2NC(=O)C4=CC(=CC=C4)[N+](=O)[O-] [IRAK-1-4 Inhibitor I]
Outline: (§1)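 K562 cells (2×10^6 cells/mL) were treated with 10 μM compound for 30 min, and aliquots were heated for 3 min over 48°C-58°C. Pooled aliquots were extracted in PBS with 0.5% NP-40 at 4°C, and the supernatant after 21,000xg for 90 min was measured by TMTpro 16plex LC-MS/MS with channel sums equalised. Reported thermal stability, relative to control samples and from duplicates, is a log2 fold change.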

[1] = compound: CC(C)C1=C2N=C(C=C(N2N=C1)NCC3=CC=CC=C3)NCCCCCCN
Outline: as §1

pinometostat = compound: CC(C)N(C[C@H]1O[C@@H](n2cnc3c(N)ncnc32)[C@H](O)[C@@H]1O)[C@H]1C[C@@H](CCc2nc3cc(C(C)(C)C)ccc3[nH]2)C1 [pinometostat]
Outline: as §1

[2] = compound: CC1=C(C2=C(C=C1)C(=O)C3=CC=CC=C3N2CCCN)C
Outline: as §1

[3] = compound: CC1=CC=C(C=C1)SC2=C3C=C(SC3=CN=C2)C(=O)N
Outline: as §1

[4] = compound: CC1=NC(=CC=C1)C2=C(N=C(N2)C(C)(C)C)C3=CC4=NC=CN=C4C=C3
Outline: as §1

[5] = compound: CCCS(=O)(=O)Nc1ccc(F)c(C(=O)c2c[nH]c3ncc(Cl)cc23)c1F
Outline: as §1

[6] = compound: CCCc1cc(C)[nH]c(=O)c1CNC(=O)c1cc(-c2ccnc(N3CCN(C)CC3)c2)cc2c1cnn2C(C)C
Outline: as §1

givinostat = compound: CCN(CC)Cc1ccc2cc(COC(=O)Nc3ccc(C(=O)NO)cc3)ccc2c1 [givinostat]
Outline: as §1

[7] = compound: CC(=O)c1cnc2ccc(-c3cc(Cl)c(O)c(Cl)c3)nc2c1N[C@H]1CC[C@H](CN(C)C)CC1
Outline: as §1

[8] = compound: CC1=C(C=C(C=C1)NC(=O)C2=CC(=CC=C2)C(C)(C)C#N)NC3=CC4=C(C=C3)N=CN(C4=O)C
Outline: as §1

vemurafenib = compound: CCCS(=O)(=O)Nc1ccc(F)c(C(=O)c2c[nH]c3ncc(-c4ccc(Cl)cc4)cc23)c1F [vemurafenib]
Outline: as §1

ibrutinib = compound: C=CC(=O)N1CCC[C@@H](n2nc(-c3ccc(Oc4ccccc4)cc3)c3c(N)ncnc32)C1 [ibrutinib]
Outline: as §1

ralimetinib = compound: CC(C)(C)Cn1c(N)nc2ccc(-c3[nH]c(C(C)(C)C)nc3-c3ccc(F)cc3)nc21 [ralimetinib]
Outline: as §1

[9] = compound: CC(C)(O)CC(=O)NCCn1ccc2ncnc(Nc3ccc(Oc4cccc(C(F)(F)F)c4)c(Cl)c3)c21
Outline: as §1

[10] = compound: CC(C)C[C@@H](C=O)NC(=O)[C@H](CC(C)C)NC(=O)[C@H](CC(C)C)NC(=O)OCc1ccccc1
Outline: as §1

[11] = compound: CC1=C(C(CC(=O)N1)C2=CC=C(C=C2)C(F)(F)F)C(=O)NC3=C(C=C4C(=C3)C=NN4)F
Outline: as §1

[12] = compound: CC1=C(C=C(C=C1)NC(=O)C2=CC(=CC=C2)N(C)C)NC(=O)C3=CC=C(C=C3)O
Outline: as §1

Nexturastat A = compound: CCCCN(Cc1ccc(C(=O)NO)cc1)C(=O)Nc1ccccc1 [Nexturastat A]
Outline: as §1

barasertib = compound: CCN(CCCOc1ccc2c(Nc3cc(CC(=O)Nc4cccc(F)c4)[nH]n3)ncnc2c1)CCOP(=O)(O)O [barasertib]
Outline: as §1

Measured: log2 fold change

ING5 (UniProt Q8WYH8)
inactive: IRAK-1-4 Inhibitor I 0.101 | [1] -0.395 | pinometostat 0.097 | [2] 0.03 | [3] 0.058 | [4] -0.052 | [5] -0.011 | [6] -0.237 | givinostat 0.316

KIF13A isoform 4 (UniProt Q9H1H9)
inactive: [7] 0.123 | [8] 0.035

KIF1B isoform 3 (UniProt O60333)
inactive: vemurafenib -0.244 | [6] -0.006

KMT5A (UniProt Q9NQR1)
inactive: [8] 0.07

KLHL18 (UniProt O94889)
inactive: ibrutinib 0.082 | [7] 0.104 | ralimetinib 0.055 | [9] 0.006 | [1] -0.117 | [10] -0.111 | [11] 0.026 | [2] 0.088 | [8] -0.068 | [12] -0.009 | [3] 0.003 | Nexturastat A -0.099 | vemurafenib -0.05 | [5] -0.051 | [6] 0.06 | givinostat -0.049 | barasertib 0.11

MAP4K4 isoform 6 (UniProt O95819)
Sequence of UniProt O95819 (O95819 whole entry, looked up): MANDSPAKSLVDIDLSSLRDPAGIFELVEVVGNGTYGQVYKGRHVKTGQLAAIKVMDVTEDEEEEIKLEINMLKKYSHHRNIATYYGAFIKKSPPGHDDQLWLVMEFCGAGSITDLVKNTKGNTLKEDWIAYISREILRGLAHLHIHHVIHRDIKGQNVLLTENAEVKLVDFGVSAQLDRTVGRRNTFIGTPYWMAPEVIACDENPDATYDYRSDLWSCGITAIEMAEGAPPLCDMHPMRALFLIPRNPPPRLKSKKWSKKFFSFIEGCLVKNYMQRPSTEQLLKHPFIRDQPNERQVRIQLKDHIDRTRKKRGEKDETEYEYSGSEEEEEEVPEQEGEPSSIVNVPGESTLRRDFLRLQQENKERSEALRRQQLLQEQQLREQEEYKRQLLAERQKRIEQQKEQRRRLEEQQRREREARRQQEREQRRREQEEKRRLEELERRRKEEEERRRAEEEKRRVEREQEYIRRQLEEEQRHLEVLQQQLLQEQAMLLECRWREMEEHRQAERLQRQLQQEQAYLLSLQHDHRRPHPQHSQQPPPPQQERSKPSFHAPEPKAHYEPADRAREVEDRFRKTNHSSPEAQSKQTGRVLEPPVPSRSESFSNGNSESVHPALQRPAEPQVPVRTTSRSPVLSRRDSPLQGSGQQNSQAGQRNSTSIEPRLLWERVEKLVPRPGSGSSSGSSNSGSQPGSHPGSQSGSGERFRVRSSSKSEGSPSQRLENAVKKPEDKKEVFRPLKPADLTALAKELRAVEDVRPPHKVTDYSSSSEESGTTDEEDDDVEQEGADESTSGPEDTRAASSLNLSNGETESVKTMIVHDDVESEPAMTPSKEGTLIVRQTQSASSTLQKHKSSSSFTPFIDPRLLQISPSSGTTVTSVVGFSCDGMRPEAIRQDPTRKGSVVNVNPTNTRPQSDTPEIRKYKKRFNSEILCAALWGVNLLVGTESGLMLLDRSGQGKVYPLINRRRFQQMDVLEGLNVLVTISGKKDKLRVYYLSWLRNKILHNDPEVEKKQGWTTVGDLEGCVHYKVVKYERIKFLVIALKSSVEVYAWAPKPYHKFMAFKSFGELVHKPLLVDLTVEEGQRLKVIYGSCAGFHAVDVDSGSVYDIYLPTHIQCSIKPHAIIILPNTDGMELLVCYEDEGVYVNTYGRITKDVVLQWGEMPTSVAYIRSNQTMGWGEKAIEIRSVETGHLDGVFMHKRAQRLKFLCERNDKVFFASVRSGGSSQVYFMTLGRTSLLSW
inactive: [11] -0.033 | [2] 0.143 | [8] -0.031 | vemurafenib -0.052 | [6] 0.393

IGFBP3 isoform 2 (UniProt P17936)
inactive: IRAK-1-4 Inhibitor I 0.115 | [7] 0.097 | [9] 0.196 | pinometostat -0.004 | [2] -0.095 | [8] -0.187 | [3] 0.1 | [4] 0.205 | Nexturastat A 0.204 | vemurafenib 0.031 | [5] 0.076

LMBRD1 (UniProt Q9NUN5)
Sequence of UniProt Q9NUN5 (Q9NUN5 whole entry, looked up): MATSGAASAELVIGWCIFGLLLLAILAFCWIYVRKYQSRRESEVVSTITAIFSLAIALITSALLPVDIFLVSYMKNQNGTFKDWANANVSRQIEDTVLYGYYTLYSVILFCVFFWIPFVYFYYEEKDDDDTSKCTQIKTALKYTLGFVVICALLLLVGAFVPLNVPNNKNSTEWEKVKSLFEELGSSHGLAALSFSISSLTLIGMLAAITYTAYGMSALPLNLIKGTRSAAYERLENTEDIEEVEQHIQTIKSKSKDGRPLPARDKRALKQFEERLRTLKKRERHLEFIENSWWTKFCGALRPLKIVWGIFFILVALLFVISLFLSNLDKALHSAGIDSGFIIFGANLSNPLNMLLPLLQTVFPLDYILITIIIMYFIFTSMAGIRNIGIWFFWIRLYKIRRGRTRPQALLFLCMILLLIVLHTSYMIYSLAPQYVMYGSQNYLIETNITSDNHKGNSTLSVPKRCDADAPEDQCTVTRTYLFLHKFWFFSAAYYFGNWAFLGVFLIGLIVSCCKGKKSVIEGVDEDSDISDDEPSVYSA
active: [1] -0.708
inactive: ibrutinib 0.036 | [7] 0.026 | ralimetinib 0.088 | [9] -0.059 | [10] -0.022 | [11] 0.088 | [2] -0.086 | [8] 0.073 | [12] 0.02 | [3] 0.023 | Nexturastat A -0.034 | vemurafenib -0.101 | [5] -0.057 | [6] -0.077 | givinostat 0.05 | barasertib -0.039

LPIN3 isoform 2 (UniProt Q9BQK8)
inactive: ibrutinib -0.041 | [7] -0.164 | ralimetinib -0.024 | [9] -0.14 | [1] 0.027 | [10] 0.073 | [11] -0.019 | [2] 0.099 | [8] -0.152 | [12] 0.005 | [3] -0.04 | Nexturastat A -0.014 | vemurafenib -0.001 | [5] -0.069 | [6] -0.014 | givinostat -0.006 | barasertib -0.054

MAPK7 (UniProt Q13164)
inactive: IRAK-1-4 Inhibitor I -0.033 | [9] 0.008 | pinometostat 0.105 | [4] -0.169 | Nexturastat A 0.275
active: [7] 1.41

LEPROT (UniProt O15243)
Sequence of UniProt O15243 (O15243 whole entry, looked up): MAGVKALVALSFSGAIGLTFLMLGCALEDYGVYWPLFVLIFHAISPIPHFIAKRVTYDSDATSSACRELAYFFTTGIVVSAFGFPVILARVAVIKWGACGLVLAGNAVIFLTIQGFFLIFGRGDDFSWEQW
active: [1] -0.777
inactive: [7] -0.037 | [9] 0.142 | [2] 0.092 | Nexturastat A -0.02 | [6] -0.12 | givinostat -0.467

MARCHF3 (UniProt Q86UD3)
Sequence of UniProt Q86UD3 (Q86UD3 whole entry, looked up): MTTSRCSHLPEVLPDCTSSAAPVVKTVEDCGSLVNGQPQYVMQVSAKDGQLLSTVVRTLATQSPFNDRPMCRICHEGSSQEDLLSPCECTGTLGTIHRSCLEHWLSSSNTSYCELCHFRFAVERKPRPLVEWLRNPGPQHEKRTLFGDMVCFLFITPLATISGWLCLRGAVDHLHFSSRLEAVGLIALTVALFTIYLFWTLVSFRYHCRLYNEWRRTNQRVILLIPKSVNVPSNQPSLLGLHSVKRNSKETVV
inactive: ibrutinib 0.073 | [9] -0.133 | [11] -0.058 | [8] 0.001 | [3] -0.008 | Nexturastat A 0.081 | [5] -0.01 | barasertib 0.025

MAML1 (UniProt Q92585)
inactive: IRAK-1-4 Inhibitor I 0.117 | ralimetinib 0.013 | [9] 0.02 | [1] 0.016 | [10] -0.043 | pinometostat -0.133 | [8] -0.05 | [12] -0.035 | [4] 0.199 | Nexturastat A 0.039 | vemurafenib 0.038 | givinostat 0.299

IKZF1 isoform 2 (UniProt Q13422)
inactive: ibrutinib 0.252 | ralimetinib 0.152 | [1] 0.031 | [10] 0.159 | [11] -0.041 | [8] 0.141 | [12] -0.068 | vemurafenib 0.095 | [6] -0.002 | givinostat -0.135 | barasertib -0.08
active: [2] 0.418

LRRFIP1 isoform 4 (UniProt Q32MZ4)
inactive: IRAK-1-4 Inhibitor I -0.06 | [7] 0.163 | [9] -0.019 | [1] 0.031 | pinometostat -0.019 | [4] 0.186 | Nexturastat A -0.077 | givinostat 0.011

ITPRID2 (UniProt P28290)
inactive: IRAK-1-4 Inhibitor I 0.004 | ralimetinib -0.025 | [9] 0.238 | [10] 0.063 | pinometostat 0.03 | [12] -0.003 | [3] -0.103 | [4] -0.065 | Nexturastat A -0.188 | vemurafenib -0.125 | [5] -0.097 | givinostat 0.213
active: [1] -0.686

LSR isoform 3 (UniProt Q86X29)
inactive: [2] -0.106 | [8] -0.232 | [3] 0.04 | [5] 0.158 | [6] -0.081

MAPRE3 isoform 2 (UniProt Q9UPY8)
inactive: IRAK-1-4 Inhibitor I -0.384 | [7] -0.139 | pinometostat -0.101 | [11] 0.029 | [2] 0.109 | [3] -0.075 | [4] -0.065 | [5] 0.029

KXD1 (UniProt Q9BQD3)
Sequence of UniProt Q9BQD3 (Q9BQD3 whole entry, looked up): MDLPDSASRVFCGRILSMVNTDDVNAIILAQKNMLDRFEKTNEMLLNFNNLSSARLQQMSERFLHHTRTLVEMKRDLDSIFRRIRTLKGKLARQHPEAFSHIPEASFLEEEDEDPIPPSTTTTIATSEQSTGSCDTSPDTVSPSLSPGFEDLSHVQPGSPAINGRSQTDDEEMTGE
inactive: ibrutinib 0.092 | [7] -0.073 | ralimetinib -0.053 | [9] 0.034 | [1] -0.181 | [10] 0.041 | [2] 0.057 | [12] -0.025 | [3] 0 | Nexturastat A -0.223 | vemurafenib 0.092 | [5] 0.059 | [6] 0.072 | givinostat 0.094 | barasertib -0.021

MAP4 isoform 5 (UniProt P27816)
Sequence of UniProt P27816 (P27816 whole entry, looked up): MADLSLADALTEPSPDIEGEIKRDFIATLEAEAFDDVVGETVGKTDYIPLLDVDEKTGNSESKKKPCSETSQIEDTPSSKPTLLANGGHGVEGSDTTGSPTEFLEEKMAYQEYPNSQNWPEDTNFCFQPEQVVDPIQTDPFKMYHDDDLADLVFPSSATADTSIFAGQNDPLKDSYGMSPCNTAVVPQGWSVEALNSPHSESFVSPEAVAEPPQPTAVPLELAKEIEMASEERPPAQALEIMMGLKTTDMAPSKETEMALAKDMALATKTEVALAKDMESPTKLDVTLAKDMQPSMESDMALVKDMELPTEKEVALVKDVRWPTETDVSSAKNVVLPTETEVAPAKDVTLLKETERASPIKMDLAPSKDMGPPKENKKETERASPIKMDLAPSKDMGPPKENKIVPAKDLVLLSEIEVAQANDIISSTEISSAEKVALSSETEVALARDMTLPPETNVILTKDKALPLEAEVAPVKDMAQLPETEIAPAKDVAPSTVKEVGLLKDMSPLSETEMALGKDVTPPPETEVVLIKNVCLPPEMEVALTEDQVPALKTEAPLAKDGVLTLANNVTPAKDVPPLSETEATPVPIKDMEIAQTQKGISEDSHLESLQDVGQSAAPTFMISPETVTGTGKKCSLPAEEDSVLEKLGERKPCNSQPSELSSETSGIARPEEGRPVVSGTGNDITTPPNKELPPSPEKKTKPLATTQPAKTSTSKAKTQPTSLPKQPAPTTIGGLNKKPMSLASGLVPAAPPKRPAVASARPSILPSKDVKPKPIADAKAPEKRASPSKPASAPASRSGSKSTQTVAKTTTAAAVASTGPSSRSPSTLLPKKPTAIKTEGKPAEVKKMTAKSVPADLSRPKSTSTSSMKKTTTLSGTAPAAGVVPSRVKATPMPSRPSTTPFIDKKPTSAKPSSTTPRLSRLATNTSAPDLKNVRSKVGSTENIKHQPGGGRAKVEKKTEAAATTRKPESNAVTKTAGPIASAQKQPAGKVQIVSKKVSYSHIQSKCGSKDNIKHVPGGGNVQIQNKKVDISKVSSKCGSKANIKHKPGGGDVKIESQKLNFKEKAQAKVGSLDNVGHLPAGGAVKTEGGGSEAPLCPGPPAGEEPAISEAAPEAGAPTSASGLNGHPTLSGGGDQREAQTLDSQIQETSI
inactive: ibrutinib 0.076 | [7] 0.142 | ralimetinib -0.019 | [9] 0.052 | [1] 0.083 | [10] 0.014 | [11] 0.298 | [8] 0.013 | [12] 0.055 | [3] -0.173 | Nexturastat A 0.105 | [5] -0.01 | [6] -0.161 | givinostat -0.028 | barasertib -0.114

LRRCC1 (UniProt Q9C099)
inactive: [7] 0.047 | ralimetinib 0.043 | [10] 0.237 | [2] 0.109 | [12] 0.039

MCOLN3 (UniProt Q8TDD5)
inactive: ibrutinib -0.17 | ralimetinib -0.057 | [1] 0.019 | [10] 0.029 | [11] 0.03 | [2] 0.08 | [12] 0.013 | [3] 0.15 | [5] 0.014 | [6] -0.481 | givinostat 0.221 | barasertib -0.171

ITM2C (UniProt Q9NQX7)
inactive: ibrutinib -0.069 | [7] -0.07 | ralimetinib -0.063 | [9] -0.186 | [10] 0.036 | [11] -0.368 | [8] 0.096 | [12] 0.004 | [3] 0.187 | Nexturastat A 0.084 | vemurafenib 0.006 | [5] -0.014 | givinostat 0.09 | barasertib 0.057
active: [1] -0.445

MFSD1 isoform 6 (UniProt Q9H3U5)
active: [1] -0.427
inactive: ibrutinib 0.017 | [7] 0.025 | ralimetinib -0.172 | [9] 0.055 | [10] 0.043 | [11] 0.017 | [2] 0.08 | [8] 0.056 | [12] -0.008 | [3] -0.046 | Nexturastat A -0.106 | vemurafenib -0.053 | [5] -0.059 | [6] 0.021 | givinostat 0.008 | barasertib 0.041

MFAP3 (UniProt P55082)
inactive: ibrutinib -0.027 | [7] -0.067 | [9] -0.165 | [2] -0.111 | [8] 0.038 | Nexturastat A 0.11 | vemurafenib -0.115 | barasertib 0.05

IPP (UniProt Q9Y573)
inactive: ibrutinib 0.041 | [7] -0.084 | barasertib -0.139

MFSD12 isoform 3 (UniProt Q6NUT3)
Sequence of UniProt Q6NUT3 (Q6NUT3 whole entry, looked up): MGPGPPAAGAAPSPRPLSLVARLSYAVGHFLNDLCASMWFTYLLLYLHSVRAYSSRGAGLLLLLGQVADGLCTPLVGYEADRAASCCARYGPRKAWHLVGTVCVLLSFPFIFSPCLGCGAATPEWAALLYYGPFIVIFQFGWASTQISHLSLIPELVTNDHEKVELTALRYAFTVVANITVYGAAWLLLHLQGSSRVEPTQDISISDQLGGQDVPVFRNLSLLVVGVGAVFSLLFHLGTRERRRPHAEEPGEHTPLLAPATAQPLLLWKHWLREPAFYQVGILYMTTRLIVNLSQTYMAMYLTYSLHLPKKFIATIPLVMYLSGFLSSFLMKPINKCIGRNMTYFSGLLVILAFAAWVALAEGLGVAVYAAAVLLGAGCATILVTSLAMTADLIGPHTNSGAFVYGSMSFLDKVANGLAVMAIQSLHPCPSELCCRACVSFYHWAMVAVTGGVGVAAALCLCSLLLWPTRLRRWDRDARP
inactive: [7] -0.002 | [2] -0.066 | [8] 0.115 | givinostat -0.022
active: [1] -0.474

MAPK11 (UniProt Q15759)
active: ralimetinib 1.47
inactive: IRAK-1-4 Inhibitor I -0.22 | [1] -0.853 | [10] -0.091 | pinometostat -0.111 | [2] 0.103 | [12] 0.094 | [4] 0.045 | givinostat 0.131

IGFBP6 (UniProt P24592)
Sequence of UniProt P24592 (P24592 whole entry, looked up): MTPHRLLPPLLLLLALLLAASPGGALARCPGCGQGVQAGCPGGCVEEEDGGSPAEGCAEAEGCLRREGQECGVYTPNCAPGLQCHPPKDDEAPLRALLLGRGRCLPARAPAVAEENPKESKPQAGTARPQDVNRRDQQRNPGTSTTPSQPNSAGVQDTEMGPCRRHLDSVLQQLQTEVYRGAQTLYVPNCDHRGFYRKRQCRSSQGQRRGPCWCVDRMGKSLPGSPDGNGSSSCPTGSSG
inactive: [7] -0.02 | ralimetinib -0.049 | [10] 0.097 | [12] 0.03 | vemurafenib 0.189

IP6K1 (UniProt Q92551)
active: [1] -0.667
inactive: ibrutinib 0.05 | [7] -0.154 | ralimetinib -0.159 | [9] -0.295 | [10] 0.069 | [2] 0.095 | [8] 0.443 | [12] 0.022 | Nexturastat A 0.232 | [5] -0.015 | [6] 0.068 | givinostat -0.008 | barasertib 0.259

LSR (UniProt M0QZL9)
inactive: [9] 0.057 | [8] -0.324 | Nexturastat A -0.157 | vemurafenib 0.024

MAGED1 isoform 2 (UniProt Q9Y5V3)
Sequence of UniProt Q9Y5V3 (Q9Y5V3 whole entry, looked up): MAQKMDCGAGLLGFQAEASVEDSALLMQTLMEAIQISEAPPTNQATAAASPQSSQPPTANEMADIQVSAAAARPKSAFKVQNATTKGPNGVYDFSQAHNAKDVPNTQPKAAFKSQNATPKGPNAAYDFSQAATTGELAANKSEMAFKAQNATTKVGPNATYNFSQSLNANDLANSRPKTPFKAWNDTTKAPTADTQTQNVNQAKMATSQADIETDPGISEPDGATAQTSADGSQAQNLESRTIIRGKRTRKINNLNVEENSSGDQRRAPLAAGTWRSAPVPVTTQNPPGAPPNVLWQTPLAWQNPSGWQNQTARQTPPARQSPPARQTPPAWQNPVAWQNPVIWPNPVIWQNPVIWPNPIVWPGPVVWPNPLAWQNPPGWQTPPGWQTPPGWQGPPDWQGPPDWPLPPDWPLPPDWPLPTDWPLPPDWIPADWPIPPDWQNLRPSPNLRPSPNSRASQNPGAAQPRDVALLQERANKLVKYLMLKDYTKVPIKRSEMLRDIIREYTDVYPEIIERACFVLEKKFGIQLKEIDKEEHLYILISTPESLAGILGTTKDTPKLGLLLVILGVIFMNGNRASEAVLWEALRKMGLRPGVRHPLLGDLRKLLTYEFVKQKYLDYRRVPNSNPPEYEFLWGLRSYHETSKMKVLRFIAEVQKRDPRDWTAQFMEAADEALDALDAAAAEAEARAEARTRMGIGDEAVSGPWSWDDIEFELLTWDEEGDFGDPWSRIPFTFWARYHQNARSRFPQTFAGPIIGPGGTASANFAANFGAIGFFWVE
inactive: [7] 0.03 | [9] -0.136 | [1] 0 | [11] 0.019 | [8] 0.003 | [3] 0.1 | vemurafenib -0.236 | [5] 0.198 | givinostat 0.006
active: Nexturastat A 0.608

MED29 (UniProt Q9NX70)
inactive: [7] -0.215 | [1] -0.038 | [11] -0.08 | [3] -0.075 | [5] 0.131 | [6] 0.025 | givinostat -0.076

LIN52 (UniProt Q52LA3)
inactive: [6] 0.123

IKZF1 (UniProt R9R4D9)
inactive: IRAK-1-4 Inhibitor I -0.1 | pinometostat -0.103 | [2] 0.385 | [3] -0.116 | [4] 0.026 | [5] 0.033

Source: the supplement of paper PMC10849652
